Screening data: PubChem, National Center for Advancing Translational Sciences (NCATS)
HCV inhibitor: inhibitors of hepatitis C virus infection; Huh7.5.1 HCVcc-Cre infection, luciferase reporter, 44 h; Potency, µM (series often up to 41.8 µM), actives largely listed as inhibitors; 340,000 tested, 3.4% active; AID 651820
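Seed cells (1,000/well) for 4 h; treat with compound and infect with HCVcc-Cre, moi about 0.5. Incubate 44 h, then detect luciferase activity.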
HCMV antiviral: inhibitors of human cytomegalovirus; activity change, negative = inhibition, % at 57.5 µM; AID 1259415; HFF cells, HCMV-luciferase reporter, 72 h; active compounds read low; 410,000 tested, 4.5% active; in the data active means activity change below about -60%; inconclusive means no clear call, values can overlap the other calls; inactive means above about -39%
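After 16 h attachment at 37C, HFF cells received test compound and HCMV-luciferase (1 PFU/cell); reporter luminescence read 72 h later, data normalized against buffer-only and known inhibitor Salinomycin.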
FMDV inh: antivirals against foot and mouth disease virus; AID 1159524; 410,000 tested, 1.2% active; Potency, µM (titrated, usually from 57.9 µM), most hits filed as inhibitors; FMDV antiviral cell-based qHTS; calls by dose curve; tested in HEK293T cells; further: read-out not given here; nearly all actives have a fitted effect of over 45% in size
AmpC detergent: blocks E. coli AmpC beta-lactamase in detergent assay. AmpC hydrolysis of nitrocefin, absorbance 480 nm, 0.01% Triton. Potency, µM (top dose mostly 114 µM), usual class: inhibitors. 370,000 tested, 0.041% active. AID 485294; further: nearly all actives have a fitted effect of over 25% in size
Target sequence (P00811 whole entry, looked up): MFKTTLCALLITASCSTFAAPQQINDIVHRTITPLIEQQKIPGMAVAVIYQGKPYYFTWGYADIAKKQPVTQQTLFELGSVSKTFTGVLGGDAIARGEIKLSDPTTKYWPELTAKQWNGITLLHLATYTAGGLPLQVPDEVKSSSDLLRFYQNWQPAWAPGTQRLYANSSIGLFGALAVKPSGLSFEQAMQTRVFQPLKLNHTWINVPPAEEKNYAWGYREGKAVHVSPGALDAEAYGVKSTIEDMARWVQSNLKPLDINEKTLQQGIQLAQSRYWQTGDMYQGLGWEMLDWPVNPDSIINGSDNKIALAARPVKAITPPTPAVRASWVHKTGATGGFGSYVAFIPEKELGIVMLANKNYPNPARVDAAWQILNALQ
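20 mM phosphate pH 7.0 + 0.01% (detergent screen) or 0.0001% Triton X-100; 5.3 nM AmpC reagent; cpd preinc 15 min RT; nitrocefin (800 uM stock) to start; A480 q20 s × 4 min; Activity was normalised to no-enzyme and no-compound control wells.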
AmpC inh no detg: blocks E. coli AmpC beta-lactamase in detergent-free assay | Potency, µM (top dose mostly 57.1 µM), actives largely listed as inhibitors | AID 485341 | 330,000 tested, 0.52% active | AmpC nitrocefin hydrolysis, absorbance 480 nm, 0.0001% Triton; further: nearly all actives have a fitted effect of over 20% in size
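20 mM phosphate pH 7.0 + 0.01% (detergent screen) or 0.0001% Triton X-100; 5.3 nM AmpC reagent; cpd preinc 15 min RT; nitrocefin (800 uM stock) to start; A480 q20 s × 4 min; Activity was normalised to no-enzyme and no-compound control wells.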
Large screens that a line does not name were inactive; ! = not confirmed by another sample. An excerpt weighted towards active compounds, which were near 7.3% of everything screened. Unless noted, the call rests on the fitted dose curve; in most records, active means well fitted curve in the direction sought with a large enough effect; inconclusive means small, poorly fitted or top-dose-only effect, or another doubt; inactive means no such curve, though single readings can be large; an effect the other way counts as inactive or inconclusive.

Cc1c(C(=O)Nc2ccccc2)sc2nc(-c3ccccc3)cn12	HCV inhibitor 8.9µM, AmpC detergent inconclusive
C=C1C(=O)O[C@@H]2C[C@@H](C)[C@@H]3C=CC(=O)[C@@]3(C)[C@@H](O)[C@H]12	HCV inhibitor 1.4µM, HCMV antiviral -100, FMDV inh 8.9µM!
N#Cc1c(C(F)(F)F)cc(-c2cccs2)nc1SCC(=O)Nc1cccc(C(F)(F)F)c1	none (no result: HCV inhibitor, AmpC inh no detg)
O=C(CCc1ccccc1)NC(NC(=S)Nc1cccc(Cl)c1)C(Cl)(Cl)Cl (stereo unspecified)	HCMV antiviral inconclusive (no result: FMDV inh)
Cc1ccc(OCCCCn2c(CO)nc3ccccc32)cc1	HCMV antiviral -65
COC(=O)c1ccc(Cn2nnc3c(=O)[nH]c(C4CCN(S(=O)(=O)c5cc(C)ccc5C)CC4)nc32)cc1	none
COc1ccc2c3c1OC1C(O)C=CC4C(C2)[N+](C)(C)CCC341 (stereo unspecified)	AmpC detergent 39.8µM, AmpC inh no detg inconclusive
COC(=O)c1cc2oc(C)cc2n1CC(=O)Nc1ccc(C)c(C)c1	HCV inhibitor 4µM, AmpC detergent inconclusive
Cn1c(-c2ccccn2)[n+](C)c2ccccc21	none
COc1cccc(NC(=O)COC(=O)c2ccccc2C(=O)N2CCN(c3ccccc3)CC2)c1	HCV inhibitor inconclusive, HCMV antiviral inconclusive, FMDV inh 17.8µM
COc1ccc(CCNC(=O)C(C)n2nc(C)n3c(cc4occc43)c2=O)cc1OC (stereo unspecified)	none
O=C(CSc1nnc(-c2cccnc2)o1)Nc1nccs1	none
Cc1cccc(NC(=O)/C=C/c2ccc([N+](=O)[O-])s2)c1	HCV inhibitor 11µM, HCMV antiviral -98
Cc1sc(NC(=O)CCC(=O)O)c(C#N)c1C	none
CCOc1ccc(S(=O)(=O)NCC(c2cccs2)S(=O)(=O)c2ccc(C)cc2)cc1 (stereo unspecified)	none (no result: HCV inhibitor, AmpC inh no detg)
O=C(Nc1ccc(Oc2ccc3c(c2)C(=O)N(c2ccc(O)cc2)C3=O)cc1)c1cccs1	HCMV antiviral -78, AmpC detergent inconclusive
Cc1c(C(=O)c2cccc3ccccc23)c2cccc3c2n1[C@H](CN1CCOCC1)CO3	HCV inhibitor inconclusive, HCMV antiviral -98 (no result: AmpC detergent, AmpC inh no detg)
CC1CCN(c2nc(Cl)nc(Nc3ccc([N+](=O)[O-])cc3)n2)CC1	AmpC detergent inconclusive, AmpC inh no detg 10µM
CN(C(=O)c1ccc(NC(=O)Cc2ccc(NC(=O)C3CCN(C(=O)CCc4ccccc4)CC3)cc2)cc1)C1CC1	none
COc1ccc(N(C(C)C(=O)N2CCC(Cc3ccccc3)CC2)S(C)(=O)=O)cc1 (stereo unspecified)	HCV inhibitor 8.91µM, HCMV antiviral -74.2, FMDV inh 11.2µM
O=C(Nc1ccccc1N1CCN(C(=O)c2ccccc2)CC1)c1ccc(Cl)cc1	HCV inhibitor inconclusive, AmpC detergent inconclusive
CC(NC(=O)c1ccccc1)c1nnc(SCC(=O)NC2CCCC2)n1C (stereo unspecified)	none
O=C(C1CCC(CNS(=O)(=O)c2cccc3cccnc23)CC1)N1CCc2ccccc21 (stereo unspecified)	HCV inhibitor inconclusive, HCMV antiviral -61, FMDV inh inconclusive
COc1ccc(C(=O)c2cn(CC(=O)Nc3ccc4c(c3)OCCO4)c3ccc(OC)cc3c2=O)cc1	none (no result: HCV inhibitor, AmpC inh no detg)
CCCCN(C(=O)Cc1ccc([N+](=O)[O-])cc1)C(C(=O)Nc1c(C)cccc1C)C(=O)c1ccc(OC)cc1 (stereo unspecified)	none (no result: HCV inhibitor, FMDV inh, AmpC detergent, AmpC inh no detg)
COCc1c(C(=O)N2CCN(C3CCCCC3)CC2)cnn1-c1ncc(C)c(-c2cccs2)n1	none (no result: HCV inhibitor, HCMV antiviral, AmpC detergent, AmpC inh no detg)
CCCCCc1ccc(OCCC[n+]2ccccc2)c(CCCCC)c1	HCV inhibitor 10µM, HCMV antiviral -99, FMDV inh 18µM
Cc1cccc(OCC(=O)Nc2ccc(C(=O)NCc3cccnc3)cc2)c1	none (no result: HCV inhibitor, HCMV antiviral, FMDV inh)
C(=C\c1nc(N2CCCCCC2)c2ccccc2n1)/c1ccccc1	HCV inhibitor inconclusive, HCMV antiviral inconclusive, FMDV inh 39.8µM
CC(C)NC(=O)CC1(C)N=C(c2cccc3ccccc23)N(C)O1 (stereo unspecified)	none (no result: HCV inhibitor, FMDV inh, AmpC detergent, AmpC inh no detg)
Cc1ccc2cc(C#N)c(N3CCN(C(=O)c4cccs4)CC3)nc2c1	HCV inhibitor inconclusive, FMDV inh 32µM
COc1ccc(-c2ccc(SCc3cccnc3)nn2)cc1OC	HCV inhibitor inconclusive, HCMV antiviral -63
CCN1CCN(C(C)C(=O)NC2CCCCC2)CC1 (stereo unspecified)	none
Nc1nn(S(=O)(=O)c2cccc3nsnc23)cc1-c1ccc(Br)cc1	HCV inhibitor 10µM, AmpC detergent inconclusive, AmpC inh no detg 20µM
COc1ccc(C2=Nn3c(nnc3-c3ccccc3C(F)(F)F)SC2)cc1OC1CCOC1 (stereo unspecified)	none (no result: HCV inhibitor, AmpC detergent)
CCOC(=O)Cc1csc(NC(=O)c2c(C)noc2C)n1	HCMV antiviral -99 (no result: AmpC detergent, AmpC inh no detg)
CCCOc1cccc(C(=O)Nc2cccc(-c3nc4ncccc4o3)c2C)c1	FMDV inh inconclusive (no result: HCV inhibitor, AmpC inh no detg)
COc1ccccc1NC(=O)N1CCN(c2ccc3nnc(-c4ccc(F)cc4)n3n2)CC1	HCMV antiviral -76!
COc1cc(OC)cc(C(=O)Oc2c(CN3CCOCC3)cc(Cl)c3cccnc23)c1	HCMV antiviral inconclusive
CN(C)c1cc[n+](CC(=O)N2c3ccccc3Sc3ccccc32)cc1	HCMV antiviral -84
CCOC(=O)N/N=C/c1ccccc1OCc1ccc(Cl)cc1	HCMV antiviral inconclusive
CC(=O)Oc1ccc(-c2csc(Nc3ccc(Cl)cn3)n2)cc1	HCV inhibitor 11µM
COc1cc(CCC(C)=O)ccc1OC(=O)c1c(-c2c(F)cccc2Cl)noc1C	none (no result: HCV inhibitor, FMDV inh, AmpC detergent, AmpC inh no detg)
O=C(Nc1ccc(C(O)c2ccccc2)cc1)[C@@H]1O[C@H](CO)[C@H](O)[C@H](O)[C@H]1O (stereo partly specified)	none (no result: HCV inhibitor, AmpC detergent, AmpC inh no detg)
CCCN(CCC)C(=O)CSc1nc2ccccc2c(=O)n1C1CCCC1	HCV inhibitor 11µM, HCMV antiviral inconclusive
COc1ccc(C(=O)C(C)Oc2cccc(NC(=O)c3cccc([N+](=O)[O-])c3)c2)cc1 (stereo unspecified)	HCV inhibitor 11µM
O=C(CN1CCCC1c1cccs1)Nc1cc(S(=O)(=O)N2CCCC2)ccc1Cl (stereo unspecified)	HCV inhibitor inconclusive (no result: AmpC detergent)
Cc1cc(C)cc(OCCSc2nc3ccc(NC(=O)c4ccc5c(c4)OCO5)cc3s2)c1	none (no result: HCV inhibitor, AmpC inh no detg)
Cc1csc(N(C(=O)c2cccc(S(=O)(=O)N3CCCC3)c2)c2ccccc2)n1	FMDV inh inconclusive
CC1CN(c2ncc(/C=N/NC(=O)c3ccccc3O)s2)CC(C)O1 (stereo unspecified)	none
Cc1cccc2cc(CN(Cc3cccs3)S(=O)(=O)c3ccc4c(c3)OCCO4)c(=O)[nH]c12	HCV inhibitor inconclusive, HCMV antiviral -84
CCNC(=O)[C@@H]1[C@@H](CO)[C@@H]2Cn3c(cccc3=O)[C@H]1N2C(=O)Nc1cc(F)ccc1F	none (no result: HCV inhibitor, FMDV inh, AmpC detergent, AmpC inh no detg)
